# Test results taken from the supplement of paper PMC4022240.
# ± gives the standard deviation.
# T1: HaloTag-ATRX ADD domain (163-292)
# T1 chain: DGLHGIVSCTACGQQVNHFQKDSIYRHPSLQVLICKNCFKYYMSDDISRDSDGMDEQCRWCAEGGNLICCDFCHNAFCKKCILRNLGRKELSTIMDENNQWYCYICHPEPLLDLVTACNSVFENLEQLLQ
# Key:
# Assay in all cases: peptide microarray binding signal (635 nm), min-max normalized on array (fraction of array maximum); higher = stronger binding
# Settings in all cases: peptide region: H3 20-32
# [1] = target: T1, HaloTag-ATRX ADD domain (163-292)
# Outline: (§1)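 For each library, binding signal was taken as the triplicate-spot mean intensity and then min-max scaled. Spots of histone 13-mer peptide–cellulose conjugates on nitrocellulose, printed in triplicate with a Cy3 tracer, were probed for 1 h at 4°C with either biotin-labelled HaloTag reader fusions (10 nM to 1 μM) and streptavidin-Alexa Fluor 647 or rabbit histone antibodies (1:10,000 to 1:2,000) and anti-rabbit Alexa 647. Readout at 635 nm came from an Axon GenePix 4000B.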
# [2] = target: HaloTag-ING2 PHD (mouse Ing2 200-280)
# Outline: as §1
# [3] = target: anti-H3K4me3 antibody ab8580
# Outline: as §1
# [4] = target: anti-H3K9me3 antibody ab8898
# Outline: as §1
# [5] = peptide modifications: H3K27me1, binder concentration: 1:2,000 dilution
# [6] = peptide modifications: H3K27me1, binder concentration: 1:10,000 dilution
# [7] = peptide modifications: H3K23me2 H3K27me3, binder concentration: 1:2,000 dilution
# [8] = peptide modifications: H3K23me2 H3K27me3, binder concentration: 1:10,000 dilution
# [9] = peptide modifications: H3R26cit H3K27me1, binder concentration: 1:2,000 dilution
# [10] = peptide modifications: H3R26cit H3K27me1, binder concentration: 1:10,000 dilution
# [11] = peptide modifications: H3K23me3 H3K27me2, binder concentration: 1:2,000 dilution
# [12] = peptide modifications: H3K23me3 H3K27me2, binder concentration: 1:10,000 dilution
# [13] = peptide modifications: H3K27me2, binder concentration: 1:2,000 dilution
# [14] = peptide modifications: H3K27me2, binder concentration: 1:10,000 dilution
# [15] = peptide modifications: H3K27ac H3S28ph, binder concentration: 1:2,000 dilution
# [16] = peptide modifications: H3K27ac H3S28ph, binder concentration: 1:10,000 dilution
# [17] = peptide modifications: H3K23me2 H3K27me1, binder concentration: 1:2,000 dilution
# [18] = peptide modifications: H3K23me2 H3K27me1, binder concentration: 1:10,000 dilution
# [19] = peptide modifications: H3K23me3 H3K27me3, binder concentration: 1:2,000 dilution
# [20] = peptide modifications: H3K23me3 H3K27me3, binder concentration: 1:10,000 dilution
# [21] = peptide modifications: H3K23me3 H3K27me1, binder concentration: 1:2,000 dilution
# [22] = peptide modifications: H3K23me3 H3K27me1, binder concentration: 1:10,000 dilution
# [23] = peptide modifications: H3K23me3, binder concentration: 1:2,000 dilution
# [24] = peptide modifications: H3K23me3, binder concentration: 1:10,000 dilution
binder,measurement,setting,value
LATKAARKSAPAT [H3 20-32 L A T K A A R Kme S A P A T],peptide microarray binding signal,"[1]; peptide modifications: H3K27me1, binder concentration: 50 nM",0.00455 ± 9.6e-05
same,peptide microarray binding signal,"[1]; peptide modifications: H3K27me1, binder concentration: 500 nM",0.00714 ± 0.00042
same,peptide microarray binding signal,"[2]; peptide modifications: H3K27me1, binder concentration: 10 nM",0.00961 ± 0.00022
same,peptide microarray binding signal,"[2]; peptide modifications: H3K27me1, binder concentration: 100 nM",0.0148 ± 0.00019
same,peptide microarray binding signal,[3]; [5],0.00402 ± 0.00028
same,peptide microarray binding signal,[3]; [6],0.00405 ± 0.00025
same,peptide microarray binding signal,[4]; [5],0.00231 ± 0.00014
same,peptide microarray binding signal,[4]; [6],0.00208 ± 3.9e-05
LATKAARKSAPAT [H3 20-32 L A T Kme2 A A R Kme3 S A P A T],peptide microarray binding signal,"[1]; peptide modifications: H3K23me2 H3K27me3, binder concentration: 50 nM",0.0058 ± 9.2e-05
same,peptide microarray binding signal,"[1]; peptide modifications: H3K23me2 H3K27me3, binder concentration: 500 nM",0.00581 ± 0.00013
same,peptide microarray binding signal,"[2]; peptide modifications: H3K23me2 H3K27me3, binder concentration: 10 nM",0.01343 ± 4.8e-05
same,peptide microarray binding signal,"[2]; peptide modifications: H3K23me2 H3K27me3, binder concentration: 100 nM",0.0205 ± 0.00075
same,peptide microarray binding signal,[3]; [7],0.02482 ± 0.00013
same,peptide microarray binding signal,[3]; [8],0.0215 ± 0.00042
same,peptide microarray binding signal,[4]; [7],0.0892 ± 0.0073
same,peptide microarray binding signal,[4]; [8],0.0609 ± 0.0066
LATKAARKSAPAT [H3 20-32 L A T K A A Rcit Kme S A P A T],peptide microarray binding signal,"[1]; peptide modifications: H3R26cit H3K27me1, binder concentration: 50 nM",0.0118 ± 0.0037
same,peptide microarray binding signal,"[1]; peptide modifications: H3R26cit H3K27me1, binder concentration: 500 nM",0.011 ± 0.002
same,peptide microarray binding signal,"[2]; peptide modifications: H3R26cit H3K27me1, binder concentration: 10 nM",0.0174 ± 0.00085
same,peptide microarray binding signal,"[2]; peptide modifications: H3R26cit H3K27me1, binder concentration: 100 nM",0.0171 ± 0.0017
same,peptide microarray binding signal,[3]; [9],0.00427 ± 0.00087
same,peptide microarray binding signal,[3]; [10],0.00576 ± 0.00078
same,peptide microarray binding signal,[4]; [9],0.00346 ± 0.0001
same,peptide microarray binding signal,[4]; [10],0.002249 ± 2.1e-05
LATKAARKSAPAT [H3 20-32 L A T Kme3 A A R Kme2 S A P A T],peptide microarray binding signal,"[1]; peptide modifications: H3K23me3 H3K27me2, binder concentration: 50 nM",0.00871 ± 0.00075
same,peptide microarray binding signal,"[1]; peptide modifications: H3K23me3 H3K27me2, binder concentration: 500 nM",0.0107 ± 0.0013
same,peptide microarray binding signal,"[2]; peptide modifications: H3K23me3 H3K27me2, binder concentration: 10 nM",0.0148 ± 0.0008
same,peptide microarray binding signal,"[2]; peptide modifications: H3K23me3 H3K27me2, binder concentration: 100 nM",0.0242 ± 0.0018
same,peptide microarray binding signal,[3]; [11],0.0639 ± 0.034
same,peptide microarray binding signal,[3]; [12],0.0807 ± 0.021
same,peptide microarray binding signal,[4]; [11],0.0464 ± 0.016
same,peptide microarray binding signal,[4]; [12],0.0257 ± 0.0034
LATKAARKSAPAT [H3 20-32 L A T K A A R Kme2 S A P A T],peptide microarray binding signal,"[1]; peptide modifications: H3K27me2, binder concentration: 50 nM",0.00292 ± 6.9e-05
same,peptide microarray binding signal,"[1]; peptide modifications: H3K27me2, binder concentration: 500 nM",0.003238 ± 2.5e-05
same,peptide microarray binding signal,"[2]; peptide modifications: H3K27me2, binder concentration: 10 nM",0.00567 ± 0.00012
same,peptide microarray binding signal,"[2]; peptide modifications: H3K27me2, binder concentration: 100 nM",0.00581 ± 0.00013
same,peptide microarray binding signal,[3]; [13],0.00193 ± 6.9e-05
same,peptide microarray binding signal,[3]; [14],0.00205 ± 3.8e-05
same,peptide microarray binding signal,[4]; [13],0.00153 ± 0.00012
same,peptide microarray binding signal,[4]; [14],0.00144 ± 3.7e-05
LATKAARKSAPAT [H3 20-32 L A T K A A R Kac Sph A P A T],peptide microarray binding signal,"[1]; peptide modifications: H3K27ac H3S28ph, binder concentration: 50 nM",0.00903 ± 0.00081
same,peptide microarray binding signal,"[1]; peptide modifications: H3K27ac H3S28ph, binder concentration: 500 nM",0.0153 ± 0.0002
same,peptide microarray binding signal,"[2]; peptide modifications: H3K27ac H3S28ph, binder concentration: 10 nM",0.0221 ± 0.0015
same,peptide microarray binding signal,"[2]; peptide modifications: H3K27ac H3S28ph, binder concentration: 100 nM",0.0405 ± 0.0074
same,peptide microarray binding signal,[3]; [15],0.00951 ± 0.0017
same,peptide microarray binding signal,[3]; [16],0.0101 ± 0.0017
same,peptide microarray binding signal,[4]; [15],0.00536 ± 0.0021
same,peptide microarray binding signal,[4]; [16],0.00277 ± 6.4e-05
LATKAARKSAPAT [H3 20-32 L A T Kme2 A A R Kme S A P A T],peptide microarray binding signal,"[1]; peptide modifications: H3K23me2 H3K27me1, binder concentration: 50 nM",0.00715 ± 0.00054
same,peptide microarray binding signal,"[1]; peptide modifications: H3K23me2 H3K27me1, binder concentration: 500 nM",0.0135 ± 0.00043
same,peptide microarray binding signal,"[2]; peptide modifications: H3K23me2 H3K27me1, binder concentration: 10 nM",0.0174 ± 0.00096
same,peptide microarray binding signal,"[2]; peptide modifications: H3K23me2 H3K27me1, binder concentration: 100 nM",0.0216 ± 0.00093
same,peptide microarray binding signal,[3]; [17],0.00978 ± 0.0012
same,peptide microarray binding signal,[3]; [18],0.0104 ± 0.00071
same,peptide microarray binding signal,[4]; [17],0.00618 ± 0.00062
same,peptide microarray binding signal,[4]; [18],0.00628 ± 0.00021
LATKAARKSAPAT [H3 20-32 L A T Kme3 A A R Kme3 S A P A T],peptide microarray binding signal,"[1]; peptide modifications: H3K23me3 H3K27me3, binder concentration: 50 nM",0.00527 ± 0.00011
same,peptide microarray binding signal,"[1]; peptide modifications: H3K23me3 H3K27me3, binder concentration: 500 nM",0.00571 ± 0.00016
same,peptide microarray binding signal,"[2]; peptide modifications: H3K23me3 H3K27me3, binder concentration: 10 nM",0.0186 ± 0.00059
same,peptide microarray binding signal,"[2]; peptide modifications: H3K23me3 H3K27me3, binder concentration: 100 nM",0.0317 ± 0.00033
same,peptide microarray binding signal,[3]; [19],0.0764 ± 0.0055
same,peptide microarray binding signal,[3]; [20],0.116 ± 0.014
same,peptide microarray binding signal,[4]; [19],0.115 ± 0.01
same,peptide microarray binding signal,[4]; [20],0.08 ± 0.0081
LATKAARKSAPAT [H3 20-32 L A T Kme3 A A R Kme S A P A T],peptide microarray binding signal,"[1]; peptide modifications: H3K23me3 H3K27me1, binder concentration: 50 nM",0.00426 ± 0.00018
same,peptide microarray binding signal,"[1]; peptide modifications: H3K23me3 H3K27me1, binder concentration: 500 nM",0.00776 ± 0.00023
same,peptide microarray binding signal,"[2]; peptide modifications: H3K23me3 H3K27me1, binder concentration: 10 nM",0.0209 ± 0.0012
same,peptide microarray binding signal,"[2]; peptide modifications: H3K23me3 H3K27me1, binder concentration: 100 nM",0.0322 ± 0.00049
same,peptide microarray binding signal,[3]; [21],0.0821 ± 0.0052
same,peptide microarray binding signal,[3]; [22],0.0667 ± 0.0068
same,peptide microarray binding signal,[4]; [21],0.0232 ± 0.0031
same,peptide microarray binding signal,[4]; [22],0.0156 ± 0.0017
LATKAARKSAPAT [H3 20-32 L A T Kme3 A A R K S A P A T],peptide microarray binding signal,"[1]; peptide modifications: H3K23me3, binder concentration: 50 nM",0.00323 ± 0.00014
same,peptide microarray binding signal,"[1]; peptide modifications: H3K23me3, binder concentration: 500 nM",0.00476 ± 6.4e-05
same,peptide microarray binding signal,"[2]; peptide modifications: H3K23me3, binder concentration: 10 nM",0.00931 ± 0.00034
same,peptide microarray binding signal,"[2]; peptide modifications: H3K23me3, binder concentration: 100 nM",0.0181 ± 0.00055
same,peptide microarray binding signal,[3]; [23],0.0211 ± 0.0028
same,peptide microarray binding signal,[3]; [24],0.0168 ± 0.00023
same,peptide microarray binding signal,[4]; [23],0.0113 ± 0.0027
same,peptide microarray binding signal,[4]; [24],0.00634 ± 0.00064
